Source: PubChem
The list is not random: actives were taken first. Their share in the collection is about 27%.
EphB4 antag: antagonists of human EphB4-ephrin-B2 interaction; hit rate 0.15% among 97,000; AID 720; inhibition, % at 7 µM; EphB4 LBD / TNYL-RAW-Alexa532 peptide, fluorescence polarization; P54760;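 active means inhibition above the screen-wide mean inhibition plus 3 SD, cut at about 15% in these data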;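 further: 0% = DMSO wells and 100% = excess unlabeled TNYL-RAW peptide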
CYP2C9 act: CYP2C9 (human) activation; recombinant CYP2C9, luciferin-H conversion, luminescence; stronger effect = higher value; factor 1 = untreated enzyme, 0 = blocked; activation factor at 5 µM; hit rate 1.4% among 96,000; AID 1024;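 active means activation factor of 2 or more for CYP2C9 at a 5 µM dose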;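 further: 0 = sulfaphenazole-blocked wells and 1 = vehicle-only wells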
CYP2C9 inh: human CYP2C9 inhibition; inhibition, % at 5 µM; P11712; CYP2C9 Supersomes, luciferin-H conversion, luminescence; hit rate 20% among 96,000; AID 777;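 active means blocking of liver enzyme CYP2C9 beyond about 50% at 5 µM, limit read from the data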
CYP2C19 inhib: blocks human cytochrome P450 2C19; inhibition, % at 5 µM; CYP2C19 Supersomes, luciferin-H EGE luminescence, 30 min; hit rate 21% among 96,000; P33261; AID 778;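 active means CYP2C19 inhibition above a set limit at 5 µM in the primary screen, cut at about 50% in these data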;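 further: plate controls were negative control wells for no effect and 2.5 mM tranylcypromine positive control for full effect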
Target sequence (P33261 whole entry, looked up): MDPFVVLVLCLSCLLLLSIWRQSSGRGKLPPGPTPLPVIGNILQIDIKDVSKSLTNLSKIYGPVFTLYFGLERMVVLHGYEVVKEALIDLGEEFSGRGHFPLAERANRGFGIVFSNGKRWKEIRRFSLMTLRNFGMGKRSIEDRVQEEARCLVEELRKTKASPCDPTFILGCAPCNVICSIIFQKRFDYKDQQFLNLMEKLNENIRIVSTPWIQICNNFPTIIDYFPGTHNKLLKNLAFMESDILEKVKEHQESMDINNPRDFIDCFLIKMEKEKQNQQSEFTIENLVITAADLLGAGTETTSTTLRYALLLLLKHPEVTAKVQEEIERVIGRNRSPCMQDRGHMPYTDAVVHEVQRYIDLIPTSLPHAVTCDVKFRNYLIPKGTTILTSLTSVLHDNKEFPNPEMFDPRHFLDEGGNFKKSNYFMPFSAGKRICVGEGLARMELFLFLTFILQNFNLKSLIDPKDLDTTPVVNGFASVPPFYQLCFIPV
CYP2C19 act: activators of human cytochrome P450 2C19; recombinant CYP2C19, luciferin-H EGE luminescence; stronger effect = higher value; 0 = fully inhibited enzyme, 1 = untreated enzyme; activation factor at 5 µM; P33261; 96,000 tested, under 10 active;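 active means activation factor of at least 2 at 5 µM in the primary screen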;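 further: 0 = wells with 2.5 mM tranylcypromine and 1 = vehicle-only wells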
Active calls of the source: *.

`Cn1c(/N=C/c2cccs2)nc2ccccc21` gave EphB4 antag 7, CYP2C9 act 1.1, CYP2C9 inh -8, CYP2C19 inhib 4 and CYP2C19 act 1.
Cc1cccc(S(=O)(=O)C(C#N)c2nc3ccccc3nc2N2CCOCC2)c1 (stereo unspecified) was read as EphB4 antag 4, CYP2C9 act 0.4, CYP2C9 inh 56*, CYP2C19 inhib 29 and CYP2C19 act 0.7.
For COc1ccccc1NC(=O)C(C)Sc1nnnn1C (stereo unspecified) the results were CYP2C9 act 1.1, CYP2C9 inh -14, CYP2C19 inhib 6 and CYP2C19 act 0.9.
Screening COc1ccc(NC(=O)CSc2ccccn2)cc1 returned EphB4 antag -3.
Screening CCC1(C)Cc2ccccc2-c2nc(NCCCO)n(-c3ccccc3)c(=O)c21 (stereo unspecified) returned EphB4 antag -1, CYP2C9 act 0.8, CYP2C9 inh 25, CYP2C19 inhib 51* and CYP2C19 act 0.5.
`COc1ccc(NS(=O)(=O)c2cc(C)ccc2OC)cc1OC` gave EphB4 antag -2, CYP2C9 act 0.6, CYP2C9 inh 41, CYP2C19 inhib 82* and CYP2C19 act 0.2.
For Cc1ccccc1NC(=O)c1c(-c2ccccc2)noc1C the results were EphB4 antag -2, CYP2C9 act 1, CYP2C9 inh -2, CYP2C19 inhib 52* and CYP2C19 act 0.5.
For CC1=C(C(N)=O)C(c2ccccc2F)NC(=O)N1 (stereo unspecified) the results were EphB4 antag 0, CYP2C9 act 0.5, CYP2C9 inh 53*, CYP2C19 inhib -4 and CYP2C19 act 1.
For COc1ccccc1-c1coc2cc(O)cc(O)c2c1=O the results were EphB4 antag 2, CYP2C9 act 1.8, CYP2C9 inh -78, CYP2C19 inhib 22 and CYP2C19 act 0.8.
`COC(=O)c1sccc1NC(=S)N1CCCC(C)C1` (stereo unspecified) gave EphB4 antag 10, CYP2C9 act 0.8, CYP2C9 inh 19, CYP2C19 inhib 7 and CYP2C19 act 0.9.
For Clc1ccccc1Nc1ncnc2c1nnn2Cc1ccccc1 the results were EphB4 antag 1, CYP2C9 act 1, CYP2C9 inh 2, CYP2C19 inhib 37 and CYP2C19 act 0.6.
Screening O=C(Nc1nccs1)c1ccc(S(=O)(=O)NCC2CCCCC2)cc1 returned EphB4 antag 4, CYP2C9 act 0.9, CYP2C9 inh 10, CYP2C19 inhib 8 and CYP2C19 act 0.9.
For Cc1coc2cc3oc(=O)c4c(c3cc12)CCC4 the results were CYP2C9 act 0.9, CYP2C9 inh 13, CYP2C19 inhib -3 and CYP2C19 act 1.
`CCOC(=O)C1CN(S(=O)(=O)c2ccccc2)CCN1S(=O)(=O)c1ccccc1` (stereo unspecified) gave EphB4 antag 6, CYP2C9 act 0.3, CYP2C9 inh 70*, CYP2C19 inhib 94* and CYP2C19 act 0.1.
`CS(=O)(=O)Nc1cccc2cccnc12` gave EphB4 antag 7, CYP2C9 act 2.4*, CYP2C9 inh -136, CYP2C19 inhib 5 and CYP2C19 act 1.
For CC(C)NC(=O)CSc1nc2ccccc2c(=O)n1CCCOC(C)C the results were EphB4 antag -4, CYP2C9 act 0.5, CYP2C9 inh 54*, CYP2C19 inhib 18 and CYP2C19 act 0.8.
`Cc1cc(C(F)(F)F)nn1CC(=O)Nc1ccc(Br)c2cccnc12` gave EphB4 antag 9.
For O=C(CSc1cccc2cccc(Cl)c12)OCC(=O)N1CCN(C(=O)c2ccco2)CC1 the results were EphB4 antag 3, CYP2C9 act 1.4, CYP2C9 inh -44, CYP2C19 inhib 9 and CYP2C19 act 0.9.
`Cc1cc(OCC(F)(F)C(F)(F)C(F)(F)C(F)(F)C(F)(F)C(F)F)nc(N)n1` gave EphB4 antag 3, CYP2C9 act 0.4, CYP2C9 inh 57*, CYP2C19 inhib 64* and CYP2C19 act 0.4.
COC(=O)c1ccc(Oc2cc(C)nc(SC)n2)cc1 was read as EphB4 antag -10, CYP2C9 act 0.3, CYP2C9 inh 72*, CYP2C19 inhib 86* and CYP2C19 act 0.1.
`Oc1ccc(C2=Nn3c(nnc3-c3ccco3)SC2)cc1O` gave EphB4 antag 4, CYP2C9 act 0.9, CYP2C9 inh 11, CYP2C19 inhib 29 and CYP2C19 act 0.7.
Cc1ccc(NC(=O)c2cc(S(=O)(=O)N3CCCCC3)cs2)cc1 was read as EphB4 antag 5, CYP2C9 act 0.3, CYP2C9 inh 68*, CYP2C19 inhib 19 and CYP2C19 act 0.8.
c1ccc2c(c1)oc1c(NCc3ccc4c(c3)OCO4)ncnc12 was read as CYP2C9 act 0.2, CYP2C9 inh 85*, CYP2C19 inhib 70* and CYP2C19 act 0.3.
Screening COc1ccccc1N1CCN(C2CCCC(C)C2)CC1 (stereo unspecified) returned EphB4 antag 2, CYP2C9 act 1, CYP2C9 inh -5, CYP2C19 inhib 1 and CYP2C19 act 1.
O=S(=O)(c1ccc(Cl)nc1)N1CCN(Cc2ccc3c(c2)OCO3)CC1 was read as EphB4 antag 6, CYP2C9 act 0.3, CYP2C9 inh 74*, CYP2C19 inhib 63* and CYP2C19 act 0.4.
For Oc1ccc(N=Nc2n[nH]c(-c3ccc(Cl)cc3)n2)cc1 the results were EphB4 antag 6, CYP2C9 act 2*, CYP2C9 inh -104, CYP2C19 inhib 20 and CYP2C19 act 0.8.
For CCC(Oc1ccccc1)C(=O)Nc1nnc(C(F)(F)F)s1 (stereo unspecified) the results were EphB4 antag -2, CYP2C9 act 0, CYP2C9 inh 97*, CYP2C19 inhib 16 and CYP2C19 act 0.8.
`CCC(C)C(=O)N1CCCC(c2nc(-c3cccs3)no2)C1` (stereo unspecified) gave EphB4 antag 1, CYP2C9 act 1.1, CYP2C9 inh -7, CYP2C19 inhib 14 and CYP2C19 act 0.9.
Screening Cn1c(SCC(=O)N(C2CCCCC2)C2CCCCC2)nnc1-c1cccs1 returned EphB4 antag -4, CYP2C9 act 0.9, CYP2C9 inh 8, CYP2C19 inhib 47 and CYP2C19 act 0.5.
CCn1c(SCC(=O)N2CCC(C(N)=O)(N3CCCCC3)CC2)nc2ccccc2c1=O was read as EphB4 antag -1.
CCN(CC)CCN=C1CCCc2ccccc2N1 was read as EphB4 antag -7, CYP2C9 act 0.9, CYP2C9 inh 9, CYP2C19 inhib 5 and CYP2C19 act 1.
